Source: PubChem BioAssay (Tox21)
Where “and” joins values, the source holds several entries; their conditions need not be identical. Equal values may be shown once. Records with an inconclusive call do not appear. Calls of active or inactive are those of the source. Unless noted, calls come from the whole dose curve; as a rule, active = well fitted curve in the direction sought with a large enough effect in the repeat runs; inconclusive = weak or mixed curves; inactive = no such curve, though single readings can be large; an effect the other way counts as inactive or inconclusive.

Experiments:
[1] = biological target: Acetylcholinesterase (Homo sapiens) (UniProt P22303); experiment: Acetylcholinesterase (AChE) small molecule antagonists: fluorescence cell-based qHTS assay (AID 1347398; calls by dose curve; note: nearly all actives have a fitted effect of over 50% in size); conditions: Potency: AChE activity
In short: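 Cellular AChE activity read as thiocholine from acetylthiocholine hydrolysis, detected by Thiolite Green fluorescence at 490/520 nm after 40 min at room temperature. Compounds were pre-incubated 30 min at 37 C on adherent SH-SY5Y cells.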

[2] = biological target: Acetylcholinesterase (Homo sapiens) (UniProt P22303); experiment: Acetylcholinesterase (AChE) small molecule antagonists: enzyme-based qHTS assay with human liver microsomes (AID 1347399; calls by dose curve; note: nearly all actives have a fitted effect of over 60% in size); conditions: Potency: qHTS inhibition
In short: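 Recombinant human AChE (50 mU/mL in the enzyme mix) and human liver microsomes (0.25 mg/mL final) were preincubated with compound and NADPH (0.25 mg/mL final) for 30 min at 37 C. Acetylthiocholine/DTNB was then added; thiocholine was read colorimetrically after 10 min at room temperature.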

[3] = biological target: Cytochrome P450 2D6 (Homo sapiens) (UniProt P10635); experiment: Cytochrome P450 Family 2 Subfamily D Member 6 (CYP2D6) small molecule antagonists: luciferase reporter qHTS assay (AID 1671196); note: nearly all actives have a fitted effect of over 50% in size
In short: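 Enzyme and proluciferin substrate were first combined with test chemical for 10 min at room temperature. Adding NADPH regeneration solution started a 1 h reaction, stopped with luciferin detection reagent and read by luminescence 20 min later.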

[4] = biological target: Cytochrome P450 2C19 (Homo sapiens) (UniProt P33261); experiment: Cytochrome P450 Family 2 Subfamily C Member 19 (CYP2C19) small molecule antagonists: luciferase reporter qHTS assay (AID 1671197); note: nearly all actives have a fitted effect of over 65% in size
In short: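 Relative luminescence units recorded 20 min after the detection reagent stopped a 1 h, 37C CYP2C19 reaction on proluciferin substrate, which was started by NADPH regeneration following 10 min room-temperature compound preincubation; ketoconazole positive control.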

[5] = biological target: Cytochrome P450 1A2 (Homo sapiens) (UniProt P05177); experiment: Cytochrome P450 Family 1 Subfamily A Member 2 (CYP1A2) small molecule antagonists: luciferase reporter qHTS assay (AID 1671199); note: nearly all actives have a fitted effect of over 50% in size
In short: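 Compounds were incubated with CYP1A2 and a luminogenic proluciferin substrate for 10 min at room temperature before the reaction was started with NADPH regeneration solution. After 1 h, detection reagent was added and light output, proportional to CYP activity, was recorded.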

[6] = biological target: Voltage-gated inwardly rectifying potassium channel KCNH2 (Homo sapiens) (UniProt Q12809); experiment: Human Ether-a-go-go-Related Gene (hERG) channel small molecule antagonists: fluorescence cell-based qHTS assay (AID 1671200); note: nearly all actives have a fitted effect of over 50% in size
In short: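 Read-out: thallium influx as a surrogate for potassium, tracked as fluorescence (480 nm ex/540 nm em) every second for 2 min after Stimulus Buffer addition in dye-loaded hERG-U2OS cells.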

[7] = biological target: Cytochrome P450 3A4 (Homo sapiens) (UniProt P08684); experiment: Cytochrome P450 Family 3 Subfamily A Member 4 (CYP3A4) small molecule antagonists: luciferase reporter qHTS assay (AID 1671201); note: nearly all actives have a fitted effect of over 50% in size
In short: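 Luminescent readout (RLU) proportional to CYP3A4 activity, from luciferin generated off a proluciferin substrate. Enzyme–substrate mix plus compound 10 min at room temp, NADPH regeneration 1 h, detection reagent 20 min.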

[8] = biological target: Cytochrome P450 2C9 (Homo sapiens) (UniProt P11712); experiment: Cytochrome P450 Family 2 Subfamily C Member 9 (CYP2C9) small molecule antagonists: luciferase reporter qHTS assay (AID 1671198); note: nearly all actives have a fitted effect of over 50% in size
In short: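 Enzyme-substrate mix preincubated with compound 10 min at room temperature; reaction started with NADPH regeneration solution, 1 h 37C. Luminescent luciferin product read after 20 min detection reagent.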

Measured: Potency
Potency is the fitted concentration of half-maximal effect.

Voltage-gated inwardly rectifying potassium channel KCNH2 (Homo sapiens), sequence (Q12809 whole entry, looked up): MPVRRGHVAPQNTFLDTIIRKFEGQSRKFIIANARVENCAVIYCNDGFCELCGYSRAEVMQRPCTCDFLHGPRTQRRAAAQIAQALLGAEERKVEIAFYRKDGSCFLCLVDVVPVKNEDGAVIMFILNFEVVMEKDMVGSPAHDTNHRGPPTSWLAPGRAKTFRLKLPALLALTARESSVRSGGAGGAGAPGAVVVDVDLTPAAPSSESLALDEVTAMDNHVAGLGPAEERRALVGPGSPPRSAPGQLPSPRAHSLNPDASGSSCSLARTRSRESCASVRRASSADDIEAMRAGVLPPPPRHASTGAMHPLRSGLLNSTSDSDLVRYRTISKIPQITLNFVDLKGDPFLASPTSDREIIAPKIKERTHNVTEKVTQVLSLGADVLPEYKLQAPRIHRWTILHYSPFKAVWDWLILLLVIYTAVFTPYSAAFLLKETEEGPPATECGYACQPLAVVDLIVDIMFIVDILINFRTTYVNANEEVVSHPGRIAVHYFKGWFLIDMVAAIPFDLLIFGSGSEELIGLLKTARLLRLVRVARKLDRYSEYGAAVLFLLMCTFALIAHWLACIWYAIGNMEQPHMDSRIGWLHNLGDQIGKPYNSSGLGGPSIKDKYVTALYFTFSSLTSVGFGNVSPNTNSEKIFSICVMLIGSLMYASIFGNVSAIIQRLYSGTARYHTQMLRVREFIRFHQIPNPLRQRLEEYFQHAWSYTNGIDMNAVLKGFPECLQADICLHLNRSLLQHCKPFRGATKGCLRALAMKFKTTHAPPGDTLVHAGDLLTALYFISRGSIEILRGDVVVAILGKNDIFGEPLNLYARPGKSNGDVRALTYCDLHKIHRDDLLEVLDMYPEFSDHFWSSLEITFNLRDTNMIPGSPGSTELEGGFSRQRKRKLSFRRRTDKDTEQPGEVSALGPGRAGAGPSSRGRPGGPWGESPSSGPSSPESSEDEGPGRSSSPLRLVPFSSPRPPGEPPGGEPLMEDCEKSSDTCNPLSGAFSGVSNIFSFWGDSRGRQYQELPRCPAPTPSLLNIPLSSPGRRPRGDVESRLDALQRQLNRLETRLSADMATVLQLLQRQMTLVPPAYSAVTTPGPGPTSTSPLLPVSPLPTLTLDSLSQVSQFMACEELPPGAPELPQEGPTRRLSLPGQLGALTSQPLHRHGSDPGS
Cytochrome P450 1A2 (Homo sapiens), sequence (P05177 whole entry, looked up): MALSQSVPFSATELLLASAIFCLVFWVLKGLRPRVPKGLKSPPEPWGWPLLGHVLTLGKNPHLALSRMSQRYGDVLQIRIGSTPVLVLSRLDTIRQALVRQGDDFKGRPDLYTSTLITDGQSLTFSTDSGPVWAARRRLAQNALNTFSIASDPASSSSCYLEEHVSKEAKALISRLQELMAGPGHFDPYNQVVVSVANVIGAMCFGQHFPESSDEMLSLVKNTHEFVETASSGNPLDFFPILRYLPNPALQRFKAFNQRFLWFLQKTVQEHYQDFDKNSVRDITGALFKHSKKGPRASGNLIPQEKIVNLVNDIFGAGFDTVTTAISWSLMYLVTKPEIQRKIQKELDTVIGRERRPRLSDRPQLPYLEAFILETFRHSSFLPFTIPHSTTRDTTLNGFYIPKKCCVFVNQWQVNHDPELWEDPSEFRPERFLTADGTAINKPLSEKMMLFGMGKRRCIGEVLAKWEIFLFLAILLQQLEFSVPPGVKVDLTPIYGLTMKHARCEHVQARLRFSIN
Cytochrome P450 2D6 (Homo sapiens), sequence (P10635 whole entry, looked up): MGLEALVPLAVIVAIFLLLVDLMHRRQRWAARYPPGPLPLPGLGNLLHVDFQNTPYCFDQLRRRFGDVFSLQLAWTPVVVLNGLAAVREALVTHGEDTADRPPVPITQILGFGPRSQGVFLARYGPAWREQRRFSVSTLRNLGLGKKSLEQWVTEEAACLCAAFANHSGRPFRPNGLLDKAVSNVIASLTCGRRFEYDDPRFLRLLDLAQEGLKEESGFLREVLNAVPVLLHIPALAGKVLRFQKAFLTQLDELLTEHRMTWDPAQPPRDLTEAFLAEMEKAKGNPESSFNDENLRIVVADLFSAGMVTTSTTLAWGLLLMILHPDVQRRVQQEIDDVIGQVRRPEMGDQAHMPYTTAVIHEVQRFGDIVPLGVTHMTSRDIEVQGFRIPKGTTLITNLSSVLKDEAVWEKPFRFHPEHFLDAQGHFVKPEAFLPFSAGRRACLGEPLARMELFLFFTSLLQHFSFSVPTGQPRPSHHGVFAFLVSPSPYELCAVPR
Cytochrome P450 3A4 (Homo sapiens), sequence (P08684 whole entry, looked up): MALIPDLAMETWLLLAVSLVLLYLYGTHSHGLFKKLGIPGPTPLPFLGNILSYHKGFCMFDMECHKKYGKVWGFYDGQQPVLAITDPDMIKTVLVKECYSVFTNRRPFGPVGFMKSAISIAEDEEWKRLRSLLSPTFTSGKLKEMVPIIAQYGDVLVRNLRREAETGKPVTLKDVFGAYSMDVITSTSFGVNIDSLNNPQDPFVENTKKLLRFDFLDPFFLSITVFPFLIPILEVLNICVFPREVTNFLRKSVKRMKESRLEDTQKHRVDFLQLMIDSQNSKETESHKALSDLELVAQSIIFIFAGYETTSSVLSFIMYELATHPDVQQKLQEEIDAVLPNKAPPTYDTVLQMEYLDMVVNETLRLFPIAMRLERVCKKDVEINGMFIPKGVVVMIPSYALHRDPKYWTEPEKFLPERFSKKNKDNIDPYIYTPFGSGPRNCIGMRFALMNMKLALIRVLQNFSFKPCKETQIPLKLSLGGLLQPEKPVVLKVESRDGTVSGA
Acetylcholinesterase (Homo sapiens), sequence (P22303 whole entry, looked up): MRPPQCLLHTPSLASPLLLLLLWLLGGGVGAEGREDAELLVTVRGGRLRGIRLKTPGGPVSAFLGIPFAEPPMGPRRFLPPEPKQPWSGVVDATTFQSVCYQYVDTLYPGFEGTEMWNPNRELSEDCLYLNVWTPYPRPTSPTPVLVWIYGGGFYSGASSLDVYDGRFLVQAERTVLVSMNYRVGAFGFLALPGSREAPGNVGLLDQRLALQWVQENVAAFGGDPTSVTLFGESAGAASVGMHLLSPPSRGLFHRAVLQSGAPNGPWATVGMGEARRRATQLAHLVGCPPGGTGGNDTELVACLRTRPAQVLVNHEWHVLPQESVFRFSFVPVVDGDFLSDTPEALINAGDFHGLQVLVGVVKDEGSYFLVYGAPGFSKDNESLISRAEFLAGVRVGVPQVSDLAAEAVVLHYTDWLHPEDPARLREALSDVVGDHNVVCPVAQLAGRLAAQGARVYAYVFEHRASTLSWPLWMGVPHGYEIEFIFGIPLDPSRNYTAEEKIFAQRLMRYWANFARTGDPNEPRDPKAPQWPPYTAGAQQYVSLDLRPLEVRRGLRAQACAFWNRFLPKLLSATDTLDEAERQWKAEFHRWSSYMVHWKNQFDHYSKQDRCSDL
Cytochrome P450 2C19 (Homo sapiens), sequence (P33261 whole entry, looked up): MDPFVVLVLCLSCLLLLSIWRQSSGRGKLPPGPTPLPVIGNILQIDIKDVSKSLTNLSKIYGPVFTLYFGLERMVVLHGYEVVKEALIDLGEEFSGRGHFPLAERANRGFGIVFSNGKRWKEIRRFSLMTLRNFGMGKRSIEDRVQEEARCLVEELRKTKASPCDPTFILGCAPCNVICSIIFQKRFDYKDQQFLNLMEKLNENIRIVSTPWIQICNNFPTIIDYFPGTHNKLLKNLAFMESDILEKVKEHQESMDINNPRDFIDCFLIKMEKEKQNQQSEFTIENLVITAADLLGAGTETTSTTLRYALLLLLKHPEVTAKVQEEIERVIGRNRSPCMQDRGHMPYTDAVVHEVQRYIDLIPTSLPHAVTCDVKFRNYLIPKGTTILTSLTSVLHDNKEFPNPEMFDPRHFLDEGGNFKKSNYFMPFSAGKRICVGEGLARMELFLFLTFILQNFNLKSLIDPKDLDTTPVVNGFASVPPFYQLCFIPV
Cytochrome P450 2C9 (Homo sapiens), sequence (P11712 whole entry, looked up): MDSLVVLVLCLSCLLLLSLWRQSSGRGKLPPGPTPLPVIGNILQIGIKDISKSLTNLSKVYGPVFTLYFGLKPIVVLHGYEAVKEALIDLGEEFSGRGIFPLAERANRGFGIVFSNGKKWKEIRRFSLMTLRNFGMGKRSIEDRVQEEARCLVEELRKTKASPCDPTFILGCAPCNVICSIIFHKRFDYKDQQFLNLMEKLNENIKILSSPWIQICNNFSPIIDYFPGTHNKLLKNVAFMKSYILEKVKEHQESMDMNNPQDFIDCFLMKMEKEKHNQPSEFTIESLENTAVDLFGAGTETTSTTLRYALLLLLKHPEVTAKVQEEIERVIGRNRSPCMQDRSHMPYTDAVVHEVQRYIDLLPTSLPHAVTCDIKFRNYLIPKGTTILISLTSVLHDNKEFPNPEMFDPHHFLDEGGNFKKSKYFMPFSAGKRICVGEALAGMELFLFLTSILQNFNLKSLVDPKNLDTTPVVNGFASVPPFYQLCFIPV

N#CNC#N
not listed: [8]
inactive: all other assays above

Cc1cc(SCc2sc(-c3ccc(C(F)(F)F)c(F)c3)nc2C)ccc1OCC(=O)O
active: [8] 35.6 µM
not listed: [5]
inactive: all other assays above

NC(=O)CCl
not listed: [8]
inactive: all other assays above

Cc1cc(C)cc(OP(=O)(Oc2cc(C)cc(C)c2)Oc2cc(C)cc(C)c2)c1
inactive: [1] | [2] | [3]
active: [4] 9.08 µM | [5] 22.8 µM | [7] 2.03 µM

O=C(Nc1ccc2[nH]ccc2c1)c1cc2cc(F)ccc2n1Cc1cccc(F)c1
inactive: [1] | [2] | [6]
active: [3] 15.9 µM | [4] 6.33 µM | [8] 3.56 µM | [7] 2.52 µM

ClC(Cl)=C(Cl)Cl
not listed: [5] | [8]
inactive: all other assays above

N#CCCO
not listed: [8]
inactive: all other assays above

Clc1ccc(COC(Cn2ccnc2)c2ccc(Cl)cc2Cl)cc1 (configuration not stated)
inactive: [1] | [2]
active: [3] 663 nM and 224 nM and 490 nM | [4] 166 nM and 89 nM and 246 nM | [5] 1.87 µM and 1.78 µM and 911 nM

COCC(=O)N(c1c(C)cccc1C)[C@H](C)C(=O)OC
active: [4] 79.6 µM
not listed: [5]
inactive: all other assays above

CC(C)OC(=O)C(O)(c1ccc(Cl)cc1)c1ccc(Cl)cc1
active: [3] 31.7 µM | [4] 2 µM | [8] 8.94 µM | [6] 21.9 µM
inactive: [1] | [2] | [7]

CC(=O)c1cc(C(C)(C)C)cc2c1CCC2(C)C
active: [5] 31.7 µM
not listed: [8]
inactive: all other assays above

CCOC(=O)CC(=O)CCl
not listed: [5]
inactive: all other assays above

CCOP(=S)(OCC)OC(Cl)C(Cl)(Cl)Cl (configuration not stated)
active: [1] 31.7 µM | [2] 28.3 µM | [4] 39.9 µM | [5] 35.6 µM
inactive: [3]

O=C(NC(=O)c1c(F)cccc1F)Nc1cc(Cl)c(OC(F)(F)C(F)F)c(Cl)c1
active: [4] 79.6 µM | [8] 39.9 µM
not listed: [5]
inactive: all other assays above

Oc1ccc(C(=C(Cl)Cl)c2ccc(O)cc2)cc1
active: [4] 12.6 µM | [5] 39.8 µM | [7] 11.2 µM
inactive: [1] | [2] | [3]

O=C1NCN(c2ccccc2)C12CCN(CC1COc3ccccc3O1)CC2 (configuration not stated)
inactive: [1] | [2] | [5]
active: [3] 0.11 µM | [4] 4.36 µM | [6] 7.56 µM

CC1(C)C(/C=C(\Cl)C(F)(F)F)C1C(=O)OC(C#N)c1cccc(Oc2ccccc2)c1 (configuration not stated)
active: [4] 8.09 µM | [8] 8.09 µM
not listed: [5]
inactive: all other assays above

Cn1[nH]nnc1=S
active: [4] 56.4 µM | [8] 71 µM
not listed: [5]
inactive: all other assays above

CC1(C)[C@H](C(=O)O[C@H](C#N)c2cccc(Oc3ccccc3)c2)[C@@H]1/C=C(\Cl)C(F)(F)F
active: [4] 5.86 µM and 7.1 µM | [8] 8.28 µM and 7.96 µM
not listed: [5]
inactive: all other assays above

Clc1ccc(CCC(Cn2ccnc2)Sc2c(Cl)cccc2Cl)cc1 (configuration not stated)
inactive: [1] | [2]
active: [3] 2.19 µM | [4] 0.0347 µM | [5] 15.5 µM | [6] 7.56 µM

COP(=S)(OC)Oc1cc(Cl)c(Br)cc1Cl
active: [4] 17.8 µM | [5] 11.2 µM
inactive: [1] | [2] | [3]

CCC[CH2][Sn]([CH2]CCC)([CH2]CCC)[O]C(=O)c1ccccc1
inactive: [1] | [2]
active: [3] 1.12 µM | [4] 1.59 µM | [8] 12.6 µM | [6] 4.9 µM | [7] 35.6 µM

COC(=O)N(C(=O)N1COC2(C(=O)OC)Cc3cc(Cl)ccc3C2=N1)c1ccc(OC(F)(F)F)cc1 (configuration not stated)
active: [4] 0.195 µM | [7] 5.49 µM
not listed: [8]
inactive: all other assays above

C[C@H]1O[C@@H](O[C@H]2[C@@H](O)C[C@H](O[C@H]3[C@@H](O)C[C@H](O[C@H]4CC[C@@]5(C)[C@H](CC[C@@H]6[C@@H]5CC[C@]5(C)[C@@H](C7=CC(=O)OC7)CC[C@]65O)C4)O[C@@H]3C)O[C@@H]2C)C[C@H](O)[C@@H]1O
not listed: [5]
inactive: all other assays above

CCCCCCCCCCCCCN1CC(C)OC(C)C1 (configuration not stated)
active: [3] 22.4 µM | [6] 13.8 µM
not listed: [8]
inactive: all other assays above

O=c1oc2ccccc2c(O)c1Cc1c(O)c2ccccc2oc1=O
active: [5] 24.5 µM
not listed: [8]
inactive: all other assays above

CCOc1cc(C(C)(C)C)ccc1C1COC(c2c(F)cccc2F)=N1 (configuration not stated)
inactive: [1] | [2]
active: [3] 5.43 µM | [4] 3.42 µM | [5] 24.2 µM | [6] 13.3 µM | [7] 0.0683 µM

BrC(Br)Br
inactive: [1] | [2] | [4] | [6]
active: [3] 25.2 µM | [5] 44.8 µM

Cc1cc(C(F)(C(F)(F)F)C(F)(F)F)ccc1NC(=O)c1cccc(I)c1C(=O)NC(C)(C)CS(C)(=O)=O
active: [3] 4.51 µM | [7] 2.01 µM
not listed: [8]
inactive: all other assays above

CCN
not listed: [5]
inactive: all other assays above

CC(C)(C)OO
not listed: [5]
inactive: all other assays above

C=CC(=O)OCCCCOC(=O)C=C
active: [5] 35.6 µM
not listed: [4] | [8]
inactive: all other assays above

CCC(C)c1cc(C(C)(C)C)cc(-n2nc3ccccc3n2)c1O (configuration not stated)
not listed: [5] | [8]
inactive: all other assays above

N#CC(Cl)Cl
inactive: [1] | [2] | [6] | [7]
active: [3] 61.6 µM | [5] 61.6 µM

Cc1cccc(OP(=O)(Oc2cccc(C)c2)Oc2cccc(C)c2)c1
inactive: [1] | [2] | [6]
active: [4] 20 µM | [8] 35.6 µM | [5] 28.3 µM

CCOC(=O)c1ccccc1S(=O)(=O)NC(=O)Nc1nc(Cl)cc(OC)n1
not listed: [4] | [7]
inactive: all other assays above

O=c1c(C2CC(c3ccc(-c4ccc(Br)cc4)cc3)Cc3ccccc32)c(O)sc2ccccc12 (configuration not stated)
active: [8] 5.49 µM
not listed: [4]
inactive: all other assays above

c1ccc(Nc2ccc3ccccc3c2)cc1
active: [4] 7.06 µM and 5.64 µM | [8] 35.4 µM and 31.7 µM | [5] 3.54 µM and 3.56 µM
inactive: [1] | [2] | [6]

CCOC(=O)OC1=C(c2cc(C)ccc2C)C(=O)NC12CCC(OC)CC2 (configuration not stated)
active: [5] 44.8 µM | [7] 1.12 µM
inactive: [1] | [2] | [3] | [6]

O=C(CCl)C(Cl)Cl
active: [3] 40.3 µM | [4] 56.9 µM
inactive: [1] | [2] | [6] | [7]

CC(C)OC(=S)S
not listed: [5] | [8]
inactive: all other assays above

O=c1ssc(Cl)c1Cl
inactive: [1] | [2]
active: [3] 63.3 µM | [5] 35.6 µM | [6] 49 µM | [7] 63.3 µM

CC(Cc1ccc(C(C)(C)C)cc1)CN1C[C@@H](C)O[C@@H](C)C1 (some centres not stated)
active: [4] 31.7 µM | [8] 35.6 µM | [5] 39.9 µM | [6] 12.3 µM
inactive: [1] | [2]

C[C@]12CC[C@H]3[C@@H](CCC4=CC(=O)CC[C@@]43C)[C@@H]1CC[C@@H]2O
inactive: [1] | [2] | [3] | [4] | [7]

O=[N+]([O-])c1cc(Cl)ccc1Cl
not listed: [5] | [8]
inactive: all other assays above

[CH3][Hg][Cl]
active: [6] 24.5 µM | [7] 39.8 µM
inactive: [1] | [2] | [3] | [5]

CCCCCCCCCCCCCCC(Br)C(=O)O (configuration not stated)
not listed: [5] | [8]
inactive: all other assays above

CCOCn1c(-c2ccc(Cl)cc2)c(C#N)c(Br)c1C(F)(F)F
inactive: [1] | [2]
active: [4] 4.48 µM | [8] 8.94 µM | [5] 0.633 µM

CC(C)(COCC1CO1)COCC1CO1 (configuration not stated)
active: [4] 79.6 µM
not listed: [3] | [7]
inactive: all other assays above

O=C(O)COc1nc(Cl)c(Cl)cc1Cl
active: [3] 6.48 µM | [8] 51.5 µM
inactive: [1] | [2] | [6]

Cc1ccc(C(=O)Cl)cc1
not listed: [4] | [7]
inactive: all other assays above

COC12CC[C@@]3(C[C@@H]1C(C)(O)C(C)(C)C)[C@H]1Cc4ccc(O)c5c4[C@@]3(CCN1CC1CC1)[C@H]2O5 (some centres not stated)
active: [3] 2.23 µM
inactive: [1] | [2] | [5]

Nc1ccc(Cl)cc1C(=O)c1ccccc1
inactive: [1] | [2]
active: [4] 15.9 µM | [8] 39.9 µM | [5] 15.9 µM
